# Assay results taken from PMC12135187, “A role for pH dynamics regulating transcription factor DNA-binding selectivity”.
# Whole data set: some 1,100 sequences, median “relative enrichment” near 0.38, cut for the highest 2% near 0.66. The sample holds the highest values, similar sequences and a random draw of the others, so the mix is not that of the screen.
# Molecular target: T1, FOXC2 DBD WT (UniProt Q99958 72-172)
# T1 sequence: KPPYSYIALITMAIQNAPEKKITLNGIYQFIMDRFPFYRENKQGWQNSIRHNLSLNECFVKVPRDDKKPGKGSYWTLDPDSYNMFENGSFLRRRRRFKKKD
# Test: SELEX-seq (GST pull-down, four rounds, 16-nt random library); pH 7.0; 20 mM HEPES, 140 mM KCl, 0.05 mM TCEP-HCl, pH 7.0, room temperature, 30 min; 2.5 uM GST-FOXC2 DBD, 0.25 uM DNA library; high values mean tight binding
# Conditions: protein: recombinant; tags: N-terminal GST (pGEX-6P-2); dsDNA, one strand shown
# Procedure, shortened: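 GST-tagged FOXC2 DNA-binding domain (E. coli-expressed, glutathione-purified) was incubated with a DNA library carrying a 16 bp randomized region, at 0.25 μM DNA and 2.5 μM protein, for 30 min at RT in 20 mM HEPES, 140 mM KCl, 0.05 mM TCEP–HCl, pH 7. Complexes were captured on glutathione Sepharose beads, washed, heat-eluted and PCR-amplified over four rounds. Initial and selected libraries were Illumina MiniSeq sequenced. Relative enrichment came from the Bioconductor SELEX R package.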
row,Sequence,binding signal
1,CCGTTG,0.343 relative enrichment
2,CAGACT,0.612 relative enrichment
3,CTCTTT,0.469 relative enrichment
4,TAAGCA,0.814 relative enrichment
5,TCAACT,0.324 relative enrichment
6,ACTTCA,0.453 relative enrichment
7,ATATTA,0.266 relative enrichment
8,TGGTAA,0.428 relative enrichment
9,TCTCTA,0.45 relative enrichment
10,CAAATC,0.3 relative enrichment
11,TCTTCT,0.66 relative enrichment
12,CAAGCA,0.489 relative enrichment
13,TACCTC,0.625 relative enrichment
14,ATACGC,0.457 relative enrichment
15,CAATAA,0.513 relative enrichment
16,AAATAT,0.435 relative enrichment
17,TACCCA,0.526 relative enrichment
18,AACTTC,0.432 relative enrichment
19,AACGTC,0.372 relative enrichment
20,AAGCAG,0.486 relative enrichment
21,TAAATA,0.726 relative enrichment
22,ATCTAG,0.559 relative enrichment
23,CATAAC,0.226 relative enrichment
24,TATACA,0.505 relative enrichment
25,CCACTG,0.649 relative enrichment

row,Sequence,binding signal
1,ATAAAC,1 relative enrichment
2,AACCAC,0.351 relative enrichment
3,CAATTC,0.306 relative enrichment
4,AGGATA,0.311 relative enrichment
5,AATCGT,0.337 relative enrichment
6,GAAACA,0.347 relative enrichment
7,TAATGA,0.31 relative enrichment
8,ATTAAA,0.406 relative enrichment
9,GCTCAA,0.305 relative enrichment
10,AAACGA,0.433 relative enrichment
11,ACCCTT,0.488 relative enrichment
12,ATCAAT,0.463 relative enrichment
13,AAAGTT,0.3 relative enrichment
14,CAACGC,0.322 relative enrichment
15,ACACGT,0.335 relative enrichment
16,CATAAG,0.406 relative enrichment
17,AAATTC,0.343 relative enrichment
18,ACGAAA,0.388 relative enrichment
19,CCTTCT,0.774 relative enrichment
20,ATTAGG,0.356 relative enrichment
21,CTTCAT,0.554 relative enrichment
22,TTCTAC,0.528 relative enrichment
23,GAGTAA,0.439 relative enrichment
24,AATCGC,0.406 relative enrichment
25,ATTTGG,0.408 relative enrichment

row,Sequence,binding signal
1,GTTCGT,0.328 relative enrichment
2,CATCCA,0.528 relative enrichment
3,CTCTTA,0.325 relative enrichment
4,ACCATG,0.559 relative enrichment
5,TCATCT,0.546 relative enrichment
6,GATCTA,0.537 relative enrichment
7,CATCGC,0.711 relative enrichment
8,ATCCAT,0.477 relative enrichment
9,ACGATA,0.322 relative enrichment
10,ATAGTC,0.461 relative enrichment
11,TAATAA,0.399 relative enrichment
12,ACACGA,0.377 relative enrichment
13,AAAGAT,0.356 relative enrichment
14,AGATTA,0.329 relative enrichment
15,ACAAGA,0.322 relative enrichment
16,ACACGG,0.442 relative enrichment
17,AATTCA,0.336 relative enrichment
18,ACGACT,0.561 relative enrichment
19,ACTTGC,0.489 relative enrichment
20,CTTATC,0.378 relative enrichment
21,ACTCGT,0.431 relative enrichment
22,AAATGG,0.353 relative enrichment
23,CACCTC,0.731 relative enrichment
24,CCCTGT,0.366 relative enrichment
25,ATAAAA,0.231 relative enrichment

row,Sequence,binding signal
1,CAAACA,0.57 relative enrichment
2,GATCTT,0.497 relative enrichment
3,AAAACA,0.264 relative enrichment
4,CTATCA,0.419 relative enrichment
5,CGTCAT,0.583 relative enrichment
6,TCTAAC,0.304 relative enrichment
7,GTCTTA,0.348 relative enrichment
8,TTCCTA,0.364 relative enrichment
9,TCCAAA,0.348 relative enrichment
10,ATGTTC,0.304 relative enrichment
11,CTTTGA,0.338 relative enrichment
12,ACAATA,0.351 relative enrichment
13,AGTCTA,0.54 relative enrichment
14,GTGTCA,0.372 relative enrichment
15,CATACG,0.448 relative enrichment
16,ACTTGA,0.341 relative enrichment
17,AGCCTA,0.371 relative enrichment
18,AATAAG,0.686 relative enrichment
19,TCATTC,0.646 relative enrichment
20,AAAATA,0.439 relative enrichment
21,TTCTCT,0.453 relative enrichment
22,CACGTA,0.469 relative enrichment
23,GATAAA,0.326 relative enrichment
24,CACTTA,0.321 relative enrichment
25,CAACCA,0.261 relative enrichment

row,Sequence,binding signal
1,ATAGCA,0.284 relative enrichment
2,CATCCT,0.605 relative enrichment
3,ACATCG,0.521 relative enrichment
4,CCATTA,0.286 relative enrichment
5,TTCTTC,0.673 relative enrichment
6,GACACA,0.296 relative enrichment
7,CTGCAT,0.524 relative enrichment
8,CTACAC,0.417 relative enrichment
9,TAAACA,0.701 relative enrichment
10,TAGACA,0.44 relative enrichment
11,AATGAT,0.314 relative enrichment
12,TCTGTG,0.32 relative enrichment
13,TTCACT,0.426 relative enrichment
14,AAAGCA,0.341 relative enrichment
15,CCTCAT,0.455 relative enrichment
16,CATCGT,0.553 relative enrichment
17,TACGAA,0.468 relative enrichment
18,ATACTC,0.432 relative enrichment
19,ACCTTA,0.322 relative enrichment
20,CAATGG,0.433 relative enrichment
21,TAGTCA,0.442 relative enrichment
22,AGCGTA,0.542 relative enrichment
23,CCCATT,0.378 relative enrichment
24,TCTTTC,0.55 relative enrichment
25,TGACAA,0.337 relative enrichment

row,Sequence,binding signal
1,ACAGAG,0.418 relative enrichment
2,AGGTTG,0.313 relative enrichment
3,ACTAAT,0.328 relative enrichment
4,CATCCC,0.704 relative enrichment
5,ATCTCT,0.485 relative enrichment
6,TGCAAA,0.311 relative enrichment
7,GGTTTA,0.395 relative enrichment
8,TCCTAT,0.313 relative enrichment
9,ATAAGA,0.307 relative enrichment
10,AAATCC,0.354 relative enrichment
11,AGTACT,0.668 relative enrichment
12,GCAACA,0.23 relative enrichment
13,ATTGCC,0.483 relative enrichment
14,AACGTT,0.324 relative enrichment
15,ATCTTG,0.318 relative enrichment
16,ACTGCT,0.412 relative enrichment
17,CAGTAA,0.415 relative enrichment
18,AACTAC,0.312 relative enrichment
19,AACAGG,0.325 relative enrichment
20,CATAAA,0.596 relative enrichment
21,AATAAT,0.309 relative enrichment
22,AACTAT,0.324 relative enrichment
23,AGTCAT,0.491 relative enrichment
24,TATAAA,0.283 relative enrichment
25,AAACCC,0.354 relative enrichment

row,Sequence,binding signal
1,CTCTTG,0.394 relative enrichment
2,CAATGC,0.376 relative enrichment
3,AGTTTA,0.403 relative enrichment
4,ACCCAT,0.43 relative enrichment
5,CAAATA,0.707 relative enrichment
6,TACGTC,0.674 relative enrichment
7,CACCTG,0.535 relative enrichment
8,CTCATT,0.311 relative enrichment
9,AATAAA,0.839 relative enrichment
10,TTACAA,0.36 relative enrichment
11,CTTAAG,0.341 relative enrichment
12,CCTGTG,0.491 relative enrichment
13,CTTACA,0.35 relative enrichment
14,ACTTCC,0.677 relative enrichment
15,AAAGTG,0.343 relative enrichment
16,TCAATC,0.416 relative enrichment
17,CAAATG,0.327 relative enrichment
18,TGAACA,0.291 relative enrichment
19,GCCAAT,0.341 relative enrichment
20,TACTTC,0.678 relative enrichment
21,ACATGT,0.276 relative enrichment
22,CTTAAC,0.232 relative enrichment
23,TACTCC,0.566 relative enrichment
24,ATGTTA,0.428 relative enrichment
25,TCACAA,0.332 relative enrichment

row,Sequence,binding signal
1,TACACC,0.418 relative enrichment
2,ATAAGC,0.803 relative enrichment
3,TGTCAA,0.457 relative enrichment
4,AGAATG,0.543 relative enrichment
5,ATATGC,0.286 relative enrichment
6,CTCTTC,0.799 relative enrichment
7,ATCTTC,0.665 relative enrichment
8,TACGTA,0.539 relative enrichment
9,AACGAA,0.281 relative enrichment
10,CATCTC,0.642 relative enrichment
11,CACTTC,0.726 relative enrichment
12,TACCCT,0.504 relative enrichment
13,ACTCTC,0.499 relative enrichment
14,ACCACT,0.588 relative enrichment
15,GCCATA,0.387 relative enrichment
16,AGTACA,0.385 relative enrichment
17,GCTACA,0.348 relative enrichment
18,ACATTA,0.277 relative enrichment
19,AAGCTC,0.44 relative enrichment
20,CCCTTG,0.444 relative enrichment
21,ATAGAA,0.4 relative enrichment
22,CACTGC,0.574 relative enrichment
23,TTTCCC,0.38 relative enrichment
24,CTGTTA,0.238 relative enrichment
25,GACTTA,0.52 relative enrichment

row,Sequence,binding signal
1,CATGCA,0.513 relative enrichment
2,AAATAA,0.891 relative enrichment
3,ATAAGG,0.316 relative enrichment
4,GAAAAA,0.304 relative enrichment
5,AACAAT,0.374 relative enrichment
6,AAGCTA,0.297 relative enrichment
7,ATTTAC,0.56 relative enrichment
8,TATGAA,0.387 relative enrichment
9,AATTAG,0.241 relative enrichment
10,CTTCGT,0.674 relative enrichment
11,GTAAAC,0.561 relative enrichment
12,AATTCC,0.366 relative enrichment
13,ACTACA,0.297 relative enrichment
14,GAAATA,0.451 relative enrichment
15,AATACT,0.328 relative enrichment
16,AACTCA,0.249 relative enrichment
17,CCTCTA,0.483 relative enrichment
18,CTACAA,0.352 relative enrichment
19,ATGCTA,0.343 relative enrichment
20,ATCTTA,0.332 relative enrichment
21,AAACCG,0.336 relative enrichment
22,ACTTCT,0.502 relative enrichment
